Many of the other results were omitted from the sample, so hits are more common in it than they were.
Pf Dd2 inh: Plasmodium falciparum Dd2 growth inhibition | P. falciparum Dd2 growth, SYBR Green, 72 h | Potency, µM (series often up to 28.9 µM), for inactives: at the highest dose activity, negative = inhibition, most hits filed as inhibitors | 4.3% of 120,000 active; active = well fitted inhibition curve with a large enough effect;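 note: plate controls were DMSO vehicle for no effect and reference drug for full effect; nearly all actives have a fitted effect of over 65% in size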
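Infected erythrocytes (Dd2, 0.3% parasitemia, 2.5% hematocrit final) are added to compound in RPMI-1640/Albumax II medium, grown 72 h at 37C in low oxygen, then lysed with saponin/Triton-X containing SYBR Green and read by fluorescence.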
Starred values were filed as active, the others as inactive; i = inactive; [ ] = another dose, or the depositor's remark. Potency is the fitted concentration of half-maximal effect.

SMILES | Pf Dd2 inh
Cc1cc(C)c(CN2CCC3(CCCN(C)C3=O)C2)c(-n2cccn2)c1 (stereo not drawn) | -16%
O=C(CCc1ccccc1)N1CCC2(CC1)NC(=O)N(c1ccccc1)N2 | -15%
CN1CCCN(C[C@@H]2CN(Cc3cccc(CCN)c3)C[C@@H]2CO)CC1 | 11%
CCCc1noc(CN(C)C(=O)[C@@]23CNC[C@@H]2CN(Cc2ccccc2)C3)n1 | -26%
CC(C)c1noc(-c2cn(C3CCN(C(=O)c4ccc(OC(F)(F)F)cc4)C3)nn2)n1 (stereo not drawn) | 124%
Cc1nnc(N2CCC(C(=O)N3CCCCC3)CC2)c2nn(-c3ccc(Cl)cc3)c(C)c12 | 10µM*
COc1ccc(CC2CN(C(=O)c3cccnc3SC)CCO2)cc1 (stereo not drawn) | 3%
COc1ccc(-c2cn3c(n2)sc2cc(C(=O)Nc4cc(OC)cc(OC)c4)ccc23)cc1 | i
N[C@@H]1CCN(Cc2ccccc2OCc2ccc(Cl)cc2)C[C@H]1O | 4.5µM*
COc1ccc(N2CCN(C(CNC(=O)CC(C)C)c3ccc4c(c3)OCO4)CC2)cc1 (stereo not drawn) | 5.6µM*
CCO[C@H]1COC[C@@H]1NC(=O)c1csc(-c2cccs2)n1 | 9%
CCC(=O)N1CCC(Cc2nc(-c3ccccc3)n[nH]2)CC1 | -27%
O=C([C@@H]1C[C@H](Oc2cccnc2)CN1S(=O)(=O)c1cccnc1)N1CCCC1 | 11%
COc1cccc(N2CCN(c3nc4ccc(C(=O)c5ccccc5)cc4n4c(C)nnc34)CC2)c1 | 6.3µM*
COC(=O)c1cc(CN2CCCC3(CCNC3)C2)ccc1O (stereo not drawn) | -17%
CCCNC(=O)C1CCN(c2cc(C)nc3c(-c4ccc(OC)c(OC)c4)c(C)nn23)CC1 | i
COc1ccc(C2Nc3ccccc3-c3cc(C)nn32)c(OC)c1 (stereo not drawn) | -2%
CC[C@H]1CN(C(=O)Nc2cccc(C(F)(F)F)c2)CC[C@H]1CC(=O)N(C)CCC#N | i
CCOC(=O)c1sc2ccccc2c1S(=O)(=O)Nc1cccc(C(F)(F)F)c1 | i
O=C(NCC(c1cccnc1)N1CCOCC1)C(=O)Nc1ccc(Cl)cc1 (stereo not drawn) | -14%
CCN(C(=O)Cn1nc2n(c1=O)CCCCC2)c1ccccc1 | 308%
O=C1CCC2(C(=O)NCC3CC3)CCCC=C2N1c1ccccc1 (stereo not drawn) | -22%
Cc1ccc(-n2ncc(C(=O)N3CCN(c4ccccc4F)CC3)c2C2CCN(C(=O)OC(C)(C)C)CC2)cc1C | 3%
Clc1ccccc1C1(c2ccnc(NC3CCC3)n2)CCNCC1 | 7.1µM*
CCc1ccc(NC(=O)NCCc2noc(C)n2)cc1 | 6%
SMILES | Pf Dd2 inh
Cc1cc(C(=O)N[C@@H]2CN(c3ncccn3)C[C@H]2CO)n(C)n1 | 4%
Cc1ccc(CNC(=O)c2cnn(-c3ccc(F)cc3F)c2C2CCN(C(=O)OC(C)(C)C)CC2)cc1 | 11µM*
O=c1[nH]c(N2CCOCC2)nc2c1CCN(Cc1ccc(Cl)cc1)CC2 | -10%[5.79 µM]
COc1ccc(Cn2c(C3CCN(C(=O)c4ccc(F)cc4Cl)CC3)n[nH]c2=O)cc1 | i
COCCNC(=O)C(C)[C@@H]1CC[C@@]2(C)CC[C@H](N[S+](C)(=O)[O-])[C@@H](C)[C@@H]2[C@H]1O (stereo partly drawn) | -3%[44.1 µM]
O=C1CCSC2(C(=O)N(Cc3ccc(F)cc3)c3ccccc32)N1c1ccccc1 (stereo not drawn) | -27%
CC(C)N1C[C@H](O)C[C@H]1c1nnc2n1CCN(C(=O)c1ccsc1)CC2 | i
COc1cccc(CCC(=O)NCC23CCCC=C2N(C)C(=O)CC3)c1 (stereo not drawn) | -6%
CN1C(=O)C2(CCN(C(=O)CCC3CCCC3)CC2)c2ccccc21 | 5.6µM*
CCCNC(=O)C(NC(=O)c1cccc(OC)c1)C1CCN(C(=O)c2cccc(F)c2)CC1 (stereo not drawn) | i
Cc1noc(-c2ccc(OC3CN(S(=O)(=O)c4cn(C)cn4)C3)cc2)n1 | 94%[5.79 µM]
CSCC(=O)N1CCC2(CCN(Cc3cccc(F)c3)CC2)C(CO)C1 (stereo not drawn) | 12%
O=C(c1ccco1)N1CCN(C(=O)C2CN(S(=O)(=O)C3CC3)CC23CCCCC3)CC1 (stereo not drawn) | i
O=C(NC1CCN(Cc2ccccc2)CC1)[C@H]1CN(Cc2ccccc2)C[C@H]1C(=O)O | -29%
COc1ccc(C(=O)N2CC[C@@H]3CN(S(C)(=O)=O)[C@@H]3C2)c(OC)c1 | 21%
CCOCC(=O)N1CCC(C2CCN(S(C)(=O)=O)CC2)C1 (stereo not drawn) | 14%
O=C(NC[C@H]1COCc2nc3cc(C(F)(F)F)ccc3n21)c1cccnc1 | -21%[44.1 µM]
COCCOC1CCOC2(CCN(C(=O)NCc3ccccc3)CC2)C1 (stereo not drawn) | -5%
C=CCn1nc(C)c(CN2CCC(Oc3ccccc3OC)(C(=O)O)CC2)c1C | 4%
O=S(=O)(Nc1nc2n(n1)C(c1ccc(F)cc1)C=C(c1ccccc1)N2)c1ccc(Cl)cc1 (stereo not drawn) | -16%
c1ccc(CC2=NOC3(CCN(Cc4ccccc4)C3)C2)cc1 (stereo not drawn) | 4.5µM*
CC(C)(C)c1ccc(CN2CCN(Cc3cc4n(n3)CCNC4)CC2)cc1 | -7%
Cc1ccc(C)c(CN2CCC(CNC(=O)c3cc4ccc5cccnc5c4[nH]3)CC2)c1 | 2.8µM*
CC(C)C(=O)NCC12CCCC=C1N(C)C(=O)CC2 (stereo not drawn) | 8%
O=C(Cc1ccc(Cl)cc1)Nc1cccc(-c2nnc3n2CCCC3)c1 | i
SMILES | Pf Dd2 inh
COc1cccc(Nc2cc(-c3cccs3)nc3c(C)noc23)c1 | i
O=C1NCCCCCCN(C(=O)c2ccco2)[C@H]2CCCC[C@@H]12 | -1%
COCCOc1ccc(-c2nc(C)ccc2OC)cc1 | 11%
Cc1cnc(-c2ccccc2)n1CCNC(=O)NCc1ccccc1 | i
CCN(CC)CCCNC(=O)c1nn(C)c2c1CSc1ccccc1-2 | 5.6µM*
Cc1ccc(CNC(=O)N2CCC(N3C(=O)C4(CCCCC4)C3c3ccncc3)CC2)cc1 (stereo not drawn) | 11µM*
CCC1CN(C(=O)c2ccc(-c3ccsc3)nc2)CCN1C(C)C (stereo not drawn) | i
CCCS(=O)(=O)N1CC[C@H](c2nc(C)no2)[C@H](NC(=O)C2CC2)C1 | -24%[5.79 µM]
O=C(NCc1ccco1)N1CCOc2ccc(CN3CCc4ccccc4C3)cc2C1 | -18%
O=C(c1ccccn1)C1CCCN(c2ncncn2)C1 (stereo not drawn) | 4%
COc1ccc2c(CNC3CCCCCC3)c(C(=O)O)n(Cc3ccc(C)cc3)c2c1 | 8.9µM*
Cc1ccc(Cn2nnc3c(=O)[nH]c(C4CCN(C(=O)Cc5ccccc5F)CC4)nc32)cc1 | -27%
COc1ccc(S(=O)(=O)N[C@H]2C[C@@H](c3nc(-c4ccc(OC(F)(F)F)cc4)no3)N(C)C2)cc1 | i
O=C(O)C1=NOC2CN(Cc3ccc(Cl)cc3)CC12 (stereo not drawn) | 21%
O=C(c1cc2ccccc2o1)N1CCC2(COc3ncccc3S(=O)(=O)N2)C1 (stereo not drawn) | 21%
CSc1ccc(-c2nc(CN3CCCC(CO)C3)c(C)o2)cc1 (stereo not drawn) | i

Source: PubChem (National Center for Advancing Translational Sciences (NCATS))
